Source: PubChem (National Center for Advancing Translational Sciences (NCATS))
An excerpt weighted towards active compounds, which were near 11% of everything screened.
Pf growth 48h – Primary qHTS for delayed death inhibitors of the malarial parasite plastid, 48 hour incubation; P. falciparum luciferase growth in erythrocytes, 48 h; Potency, µM (series often up to 28.7 µM), without a hit: top-dose activity change, negative = inhibition, hits mostly inhibitors; 310,000 compounds, 5.9% hits; AID 504832, 2011; further: on the % scale 0 is the no-effect control and ±100 the full control effect
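Firefly luciferase activity from engineered P. falciparum reports growth; inhibitors lower the luminescent signal. Cultures contained 2% hematocrit erythrocytes at 0.1% final parasitemia.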
Pf growth 96h – Primary qHTS for delayed death inhibitors of the malarial parasite plastid, 96 hour incubation; Potency, µM (series often up to 28.7 µM), without a hit: at the highest dose activity change, negative = inhibition, usual class: inhibitors; P. falciparum luciferase reporter growth, 96 h; 320,000 compounds, 6.9% hits; further: on the % scale 0 is the no-effect control and ±100 the full control effect
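Luminescence readout: decreased luciferase signal marks inhibited growth of reporter-expressing P. falciparum in infected red cells (2% hematocrit, 0.05% parasitemia final), exposed to compound two generations (96 h, 37 C, 5% CO2).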
NS1 inh – qHTS Assay for Inhibitors of Influenza NS1 Protein Function; Potency, µM (highest dose often 46.1 µM), for the others: top-dose activity, positive = more growth; 270,000 compounds, 0.4% hits; AID 2326, 2010; calls by dose curve; further: actives are rising curves; nearly all actives have a fitted effect of over 50% in size
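Recovery from NS1-induced slow growth read by OD600 in budding yeast switched to galactose assay medium (pH 6.0, -URA) at 1:100 dilution. Compound 23 nl per well; the matching strain lacking NS1 serves as control.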
AMA1-RON2 inh – qHTS for Inhibitors of AMA1-RON; Towards Development of Antimalarial Drug Lead: Primary Screen; 360,000 compounds, 0.2% hits; Plasmodium falciparum AMA1 (3D7) - RON2 peptide interaction; Potency, µM (titrated, usually from 58.2 µM), inactives show at the top dose activity change, negative = inhibition, usual class: inhibitors; AlphaScreen AMA1-biotinylated RON2 peptide binding;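 further: 0% = vehicle wells and -100% = peptide control; nearly all actives have a fitted effect of over 45% in size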
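AMA1 (3D7) with his tag at 25 nM final met compounds first, then biotinylated RON2 peptide at 25 nM; detection used donor plus acceptor beads, 10 µg/mL apiece, read by AlphaScreen after 30 min at room temperature.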
Sm TGR inh – qHTS Assay for the Inhibitors of Schistosoma Mansoni Peroxiredoxins; Schistosoma mansoni thioredoxin glutathione reductase (TGR), Q962Y6; purified TGR, DTNB reduction, TNB absorbance 405 nm; Potency, µM (titrated, usually from 114 µM), for inactives: top-dose activity change, negative = inhibition, most hits filed as inhibitors; 360,000 compounds, 3% hits; further: on the % scale 0 is the no-effect control and ±100 the full control effect; nearly all actives have a fitted effect of over 60% in size
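First, TGR (20 nM dispensed) and NADPH were mixed with compound. Second, a 15 min room-temperature incubation followed. Third, further NADPH and then DTNB were added to start the reaction. Finally, TNB absorbance was monitored kinetically.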
Starred values were filed as active, the others as inactive; ? = inconclusive; · = no result given; [ ] = remark or other dose. Unless noted, the call rests on the fitted dose curve; in most records, active means well fitted curve in the direction sought with a large enough effect; inconclusive means small, poorly fitted or top-dose-only effect, or another doubt; inactive means no such curve, though single readings can be large; an effect the other way counts as inactive or inconclusive. Potency means the concentration at half of the fitted maximal effect.

SMILES	Pf growth 48h	Pf growth 96h	NS1 inh	AMA1-RON2 inh	Sm TGR inh
CCOc1ccc(S(=O)(=O)N2CCCCC2)cc1NC(=O)CCc1ccc(OC)cc1	13µM*	10µM*	·	-18%	-11%
Cc1nc(N2CCN(c3ccccn3)CC2)c2c(C)c(C(=O)N3CCN(c4ccccc4F)CC3)sc2n1	8.3µM*	24%	2%	-14%	-13%
N#CC(C#N)=C1C(=O)N(CCN2CCOCC2)c2ccccc21	-4%	4%	5%	2%	3.5µM*
COc1ccccc1OCCn1nnc2ccccc21	37%	5%	-2%	15%	-1%
Cc1cc(F)ccc1S(=O)(=O)Nc1ccccc1C(=O)NC1CCN(Cc2ccccc2)CC1	2.9µM*	3.3µM*	·	-16%	2%
CC(=O)Nc1ccc(S(=O)(=O)N2CCOCC2)cc1	0%	2.9µM*	5%	-4%	0%
C/C(=N\NC(=O)CNC(=O)c1cccs1)c1ccc(Cl)c(Cl)c1	14%	7%	-26%	-3%	-13%
CCCCOc1ccc(N2CC(C(=O)NCCc3ccc(OC)c(OC)c3)CC2=O)cc1 (stereo not given)	-15%	12µM*	·	-5%	-1%
CCOC(=O)c1c(NC(=O)CN2C(=O)CN(C)C2=O)sc(C)c1C	-15%	?	·	-2%	15%
NC1=NC[C@H](Cc2ccc(O)cc2)N1CCC12CC3CC(CC(C3)C1)C2	2.9µM*	1.9µM*	3%	-7%	16%
COc1ccc(N2C(=O)CC(Sc3n[nH]c(-c4cccc(C)c4)n3)C2=O)cc1 (stereo not given)	?	?	-2%	57%	0.32µM*
O=C1NCCN(Cc2ccc(Cl)c(F)c2)C1CC(=O)N1CCCCO1 (stereo not given)	?	-6%	1%	2%	25µM*
FC(F)(F)c1cc(Cl)c2nnc(C(F)(F)Cl)n2c1	-7%	2%	0%	2%	-1%
COc1ccc(Nc2nc(N)c([N+](=O)[O-])c(NCCO)n2)cc1	-25%	-27%	5%	-2%	-5%
CC(N=C1NS(=O)(=O)c2ccccc21)C(=O)NCc1ccc(F)cc1 (stereo not given)	·	·	·	0%	·
CCOc1cc(/C=N/NC(=O)c2cccnc2)ccc1OC(=O)c1ccco1	8%	2%	·	10%	0%
CCOc1cc(CNc2ccc(N3CCCC3)cc2)cc(Cl)c1OC	2.9µM*	5.2µM*	8%	20µM*	25µM*
CCOc1ccc(CCNC(=O)c2ccc(C)c(-n3cnc4cccnc43)c2)cc1	·	·	·	·	-2%
Cc1onc(-c2ccccc2)c1C(=O)OCC(=O)N(CC(C)C)c1c(N)n(Cc2ccccc2)c(=O)[nH]c1=O	13µM*	?	·	3%	-5%
CCCc1ccc2oc(C(=O)N3CCC(COC)C3)c(C)c2c1 (stereo not given)	78%	?	-34%	1%	1%
COc1ccc(-c2c(C)nn3c(N4CCC5(CC4)OCCO5)cc(C)nc23)cc1OC	12µM*	-1%	-16%	5%	-1%
Cc1[nH]c2ccccc2c1Cc1nnc(SCC(N)=O)o1	2%	18%	-4%	7%	45µM*
CS(=O)(=O)Nc1cccc(C2=NN(S(C)(=O)=O)C(c3ccc4c(c3)OCO4)C2)c1 (stereo not given)	37%	2.3µM*	-14%	-2%	-3%
Cc1cc([N+](=O)[O-])nn1CC(=O)c1ccccc1	-4%	-3%	4%	-6%	21%
COc1ccc(NC(=O)C2CCCN(c3c4c(nc5ncnn35)CCC4)C2)cc1 (stereo not given)	-20%	12µM*	-2%	7%	2%
CCOC(=O)C(=CNc1nc(-c2ccc3ccccc3c2)cs1)C(=O)OCC	79%	74%	-3%	24%	-19%
COC(=O)C1=C(C)N(C(C)C)C(=O)C1(NC(=O)c1ccccc1OC)C(F)(F)F (stereo not given)	·	·	·	·	0%
O=C(COC(=O)c1ccc(F)cc1Cl)NC(=O)NC1CCCC1	-19%	-12%	·	-5%	-1%
CCOc1ccc(CCNC(=O)COC(=O)CCc2cc(OC)c(OC)c(OC)c2)cc1OCC	13µM*	?	·	7%	1%
